High-throughput results as filed in PubChem.
TRPM1 prom inh: inhibitors of MITF-dependent TRPM1 promoter reporter, primary screen, cell-based, SK-MEL-5, single point, luciferase | AID 488899, 2010 | hit rate 0.83% among 330,000 | inhibition, % at 12.5 µM | SK-MEL-5 TRPM1 promoter luciferase, 24 h;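 active means mean inhibition across replicates of 60% or more, whatever share of single replicates reaches that level; inconclusive means some that reach 60%, reason not given; inactive means mean inhibition across replicates below 60%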
MITF act: activators of MITF-driven TRPM1 promoter reporter, primary screen, cell-based, SK-MEL-5, luciferase, single point; AID 588334, 2011; hit rate 0.75% among 300,000; activation, % at 12.5 µM; SK-MEL-5 TRPM1-promoter luciferase, 24 h; % of positive control, neutral wells = 0;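 active means mean activation of at least 80% with every replicate also reaching 80%; inconclusive means mean reaches 80% but some replicate falls short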;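 further: 0% = neutral control wells and 100% = parthenolide positive control wells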
PAX8 inh HTS: inhibitors of PAX8-driven TPO luciferase reporter, primary screen, RMG-I cells, single concentration; hit rate 1.2% among 360,000; inhibition, % at 12.6 µM; AID 652154, 2013; SteadyGlo, 24 h;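 active means mean replicate inhibition at least 60% with every replicate also reaching 60%; inconclusive means only one of the two criteria is met; inactive means mean below 60% and not all replicates reaching 60%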;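 further: luciferase light reporting Pax8 driven TPO promoter activity; plate controls were median of neutral control wells for no effect and mitoxantrone controls for full effect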
Wnt bcat act: Wnt/beta-catenin pathway activators, primary screen, cell-based, plate reader, single point; Wnt/beta-catenin reporter cell assay, activator; activation, % at 9.35 µM; hit rate 1.2% among 300,000; in the data active means activation above about 30%, passing the limit was not always enough; inconclusive means no clear call, values can overlap the other calls;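 further: 0% = neutral control wells and 100% = positive control wells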
esBAF inh: Bmi1 luciferase reporter increase in mESCs, primary screen, esBAF inhibitor project, mouse ES cells, Bmi1 luciferase knock-in, single point | 24 h; 100% = twice the neutral-well signal | reporter increase, % at 12.5 µM | hit rate 2% among 350,000 | AID 602393, 2012; in the data active means activation above about 40%; inconclusive means no clear call, values can overlap the other calls;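 further: 0% = median of the plate's neutral control wells and 100% = double that signal; a rise in the Bmi1 reporter signal indicates esBAF inhibition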
EWS-Fli inh: EWS/Fli-driven NR0B1 reporter inhibitors, primary screen, A673 cells, NR0B1 luciferase, luminescence, MLPCN library; hit rate 0.67% among 350,000; inhibition, % at 12.6 µM; viability-normalised;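 active means mean inhibition of at least 50% after viability correction, with every replicate also passing that limit; inconclusive means mean reaches 50% but only one of two replicates passes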;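 further: firefly luciferase signal divided by Alamar Blue viability fluorescence both relative to DMSO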
Active calls of the source: *; u = inconclusive; x = not tested or not shown; ! = not active in a repeat. A selection: hits, their analogues and other compounds. The true share with any hit is near 4%.

SMILES | TRPM1 prom inh | MITF act | PAX8 inh HTS | Wnt bcat act | esBAF inh | EWS-Fli inh
O=C(Nc1ccc(Cl)cc1)/C(=C/c1cccc(O)c1)c1nc2ccccc2s1 | 92* | -92 | 98* | -39 | x | 30
O=C(Nc1ccc(Oc2c(F)c(F)c(F)c(F)c2F)cc1)OC1CCN2Cc3ccccc3N=C12 (stereo not drawn) | 62* | x | x | -3 | -6 | x
Cc1ccc(S(=O)(=O)N(C)C[C@@H]2OCCCC[C@H](C)Oc3ccc(NS(=O)(=O)c4ccccc4)cc3C(=O)N([C@H](C)CO)C[C@@H]2C)cc1 | x | x | 64* | x | 7 | 2
CC(C)c1ccc(-c2nnn(CCC(=O)O)n2)cc1 | 87* | -86 | x | x | -77 | x
O=C(CCCc1cccs1)Nc1nc2c(s1)CCCC2 | -36 | x | x | x | 53* | x
CO[C@H]1CN(C)C(=O)c2ccc(NC(C)=O)cc2OC[C@H](C)N(Cc2ccccc2F)C[C@@H]1C | x | x | 13 | x | x | x
Nc1ccc2nc(-c3ccc(Cl)cc3)[nH]c2c1 | -61 | 62 | 80* | 22 | 12 | -57
Cc1ccc(/C(N)=N/OC(=O)/C=C/c2ccccc2)cc1 | -20 | 20 | x | -1 | 50* | x
Cc1cc(C(=O)Cn2nc(C(=O)O)c3ccccc3c2=O)c(C)n1-c1ccc(F)cc1 | -25 | 22 | -22 | 2 | 48* | -9
Cc1nc(-c2ccc(Cl)cc2)sc1C1(C)CC(c2cccc(F)c2)=NO1 (stereo not drawn) | -48 | 48 | -36 | 7 | 46* | -46
Cc1sc(=NC(=O)c2ccco2)n(C)c1-c1ccccc1 | -57 | 60 | x | 22 | -9 | x
O=C(Nc1cccc(Br)c1)c1cc2ccccc2o1 | -56 | 52 | x | -3 | x | -213
OC(c1ccc(F)cc1)c1nc(-c2cnc3ccccc3c2)cs1 (stereo not drawn) | x | x | -200 | 23 | 48* | -67
CN1C(=O)C2(N=c3ccccc3=N2)c2ccccc21 | 28 | -29 | x | 1 | 41* | x
N#Cc1cc2cc3c(cc2nc1N1CCCCC1)OCCO3 | -98 | 102* | -258 | 32* | 70* | x
C/C=C/c1ccc2c(c1)O[C@H](CN(C)CC1CCOCC1)[C@H](C)CN([C@H](C)CO)S2(=O)=O | x | x | -22 | x | -1 | 5
CC(O)c1nc2ccccc2n1C/C=C/c1ccccc1 (stereo not drawn) | 8 | x | x | x | 0 | x
CCOC(=O)[C@]12CCCC=C1N(Cc1cccc3ccccc13)C(=O)[C@H](CC(=O)N1CCOCC1)C2 | x | x | -6 | -1 | x | -5
COc1ccc2nc(-c3ccccc3)[nH]c(=O)c2c1 | -32 | 34 | -21 | 3 | 44* | -86
Cn1c(=O)c2c(nc(SCCN3CCOCC3)n2Cc2ccc(F)cc2)n(C)c1=O | -48 | 52 | x | x | 56* | x
Clc1ccc(OCCn2cnc3ccccc32)c(Cl)c1 | -81 | 73 | x | x | 71* | x
O=C1NCC2=C1C(c1ccc(Br)cc1)Nc1ccccc1N2 (stereo not drawn) | -17 | x | x | x | 58* | x
Cc1ccc(NC(=O)c2ccc(OC(=O)CCN3C(=O)c4ccccc4C3=O)cc2)cc1 | -54 | 49 | -207 | 46* | u | x
C[C@H]1CCCCO[C@H](CN(C)Cc2ccccc2)[C@@H](C)CN([C@@H](C)CO)C(=O)c2cc(NS(=O)(=O)c3ccc(Cl)cc3)ccc2O1 | x | x | 40 | x | 2 | 5
COc1ccc(S(=O)(=O)N2Cc3ccccc3CC2C(=O)Nc2nccs2)cc1 (stereo not drawn) | -43 | 44 | x | x | 50* | x
SMILES | TRPM1 prom inh | MITF act | PAX8 inh HTS | Wnt bcat act | esBAF inh | EWS-Fli inh
CSc1ncccc1C(=O)OCc1ccccc1 | -70 | 78 | x | x | u | x
C[C@@H]1CN([C@H](C)CO)C(=O)c2cc(C#CCN(C)C)cnc2O[C@@H]1CN(C)C(=O)NC1CCCCC1 | x | x | -15 | x | -2 | -1
Cc1ccc(C(=O)c2cc([N+](=O)[O-])ccc2N2CCOCC2)cc1 | -9 | 14 | 27 | x | x | x
Cc1cc(OCCCn2cnc3ccccc3c2=O)ccc1[N+](=O)[O-] | -6 | 6 | 88* | -1 | x | 3
COc1ccc(/C=C/C(=O)Nc2ccccc2)cc1OC | -86 | 90* | -148 | 10 | x | -62
Cc1cc(C(=O)NC2CCCc3c2cnn3-c2ccc(C)c(C)c2)n(C)n1 (stereo not drawn) | 40 | -39 | x | 1 | -24 | 11
CC(=O)Nc1ccc(NC(=O)c2ccc(COc3ccccc3)cc2)cc1 | 7 | x | 10 | -1 | -6 | -1
O=[N+]([O-])c1cccc(N=NNc2cccc([N+](=O)[O-])c2)c1 | x | x | -30 | 15 | x | -59
C[C@@H]1CN([C@@H](C)CO)C(=O)c2cc(N(C)C)ccc2O[C@@H](C)CCCCO[C@H]1CN(C)S(=O)(=O)c1ccc(F)cc1 | x | x | 88* | x | -6 | 0
CC1CCC(=O)N(CCSc2ccccc2)CC1 (stereo not drawn) | -88 | 87* | -139 | 33* | -14 | -19
C[C@H](CO)N1C[C@H](C)[C@@H](CN(C)C(=O)Nc2ccc(C(F)(F)F)cc2)OCCCC[C@H](C)Oc2ccc(NC(=O)Nc3ccccc3)cc2C1=O | x | x | 15 | x | -5 | -10
CC(C)CC#Cc1ccc2c(c1)O[C@@H](CN(C)C(=O)C1CC1)[C@H](C)CN([C@H](C)CO)S2(=O)=O | x | x | x | x | x | 18
C[C@H](CO)N1C[C@H](C)[C@H](CN(C)S(=O)(=O)c2ccc(Cl)cc2)Oc2c(NC(=O)NC3CCCCC3)cccc2C1=O | x | x | 92* | x | 16 | 20
O=C(CSc1ncc(-c2ccccc2)[nH]1)Nc1ccccc1F | -86 | 88* | -99 | 19 | u | -109
COc1ccc(C(=O)Nc2cccc(-c3ccc4nncn4n3)c2)cc1 | -6 | 8 | 5 | -1 | x | -2
C[C@H](CO)N1C[C@H](C)[C@H](CN(C)CC2CC2)OCc2cnnn2CCCC1=O | x | x | -3 | x | -3 | -4
FC(F)(F)c1nnc2c(Sc3ccccc3)nc3ccccc3n12 | 59 | x | 39 | 12 | x | x
O=[N+]([O-])c1ccc(-[n+]2ccc3ccccc3c2)c([N+](=O)[O-])c1 | 89* | -89 | 47 | -18 | 15 | 43
COc1ccccc1NC(=O)CCN1C(=O)c2ccccc2S1(=O)=O | 4 | -3 | -2 | 0 | x | -1
O=C(O)CSC(=S)N1CCCC1 | 1 | 2 | 4 | -2 | x | 1
FC(F)Oc1ccc(-c2csc(NNC3=NCCCCC3)n2)cc1 | 4 | -5 | -21 | 9 | 49* | -38
CO[C@H]1CN(C)C(=O)c2ccc(NC(C)=O)cc2OC[C@H](C)N(Cc2ccccc2C(=O)O)C[C@@H]1C | x | x | -6 | x | x | x
